Test results as given in the supplement of paper PMC10477191.
± gives the standard deviation of the averaged measurements.

test system: Drosophila ezoana antennal basiconic sensillum ab7; assay: odor-evoked OSN spike response (post minus pre-stimulus); higher = stronger neuronal excitation; settings: odor dilution: 10^-4
Experimental: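 Single sensillum recordings from antennal basiconic sensilla of D. ezoana. A 500 ms pulse of odorant (10^-4 in mineral oil or DMSO) was delivered; the response is the change in action potential frequency between the 1 s pre- and post-stimulus windows (spikes/s).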

Row | SMILES | odor-evoked OSN spike response
1 | CCOC(=O)CC(C)O (centres undefined) [Ethyl-3-hydroxybutyrate] | 80.1 ± 47 spikes/s
2 | CCCCCOC(C)=O [pentyl acetate] | 59.2 ± 30 spikes/s
3 | CC(=O)CCC=C(C)C [6-methyl-5-hepten-2-one] | 140 ± 40 spikes/s
4 | CCCCCCO [1-hexanol] | 53.6 ± 33 spikes/s
5 | CCCCCC(=O)OCC [ethyl hexanoate] | 74.4 ± 40 spikes/s
6 | CCCCCCCC(C)O (centres undefined) [2-nonanol] | 52.3 ± 32 spikes/s
7 | C[C@H]1CCC[C@@]2(C)CCCC[C@]12O [geosmin] | 3.51 ± 21 spikes/s
8 | CCCC(=O)CC [3-hexanone] | 53.1 ± 33 spikes/s
9 | CCCCC(C)O (centres undefined) [2-hexanol] | 56.1 ± 29 spikes/s
10 | CCCCCC(C)=O [2-heptanone] | 138 ± 39 spikes/s
11 | CCCCC(C)=O [2-hexanone] | 50.2 ± 29 spikes/s
12 | C=CC(O)CCCCC (centres undefined) [1-octen-3-ol] | 107 ± 43 spikes/s
13 | CCOC(=O)C(C)O (centres undefined) [Ethyl lactate] | 60.2 ± 36 spikes/s
14 | CCCCCCCC(C)=O [2-nonanone] | 66.8 ± 40 spikes/s
